From PubChem BioAssay (NCI)
The panel holds about 83,000 compounds, 20% with a hit somewhere; the sample as a whole holds those more often.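 Assay: single dose, 48 h. Readout: percent growth (0 = no net growth; negative = cell death). Active: <10.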 Calls of active or inactive are those of the source.

Test system: HL-60(TB) leukemia
Experiment: NCI-60 one-dose screen, 48 h (100 = growth as untreated, 0 = no growth, -100 = all killed)
Conditions: 10 µM unless noted

SMILES | growth
Brc1ccc(-c2cc(-c3ccc4c(c3)OC=CO4)n[nH]2)s1 | 78.8% (inactive)
N#Cc1c(-c2ccc(F)cc2)cc(-c2c[nH]c3ccccc23)nc1-c1c[nH]c2ccccc12 | 98.9% (inactive)
CN1CC[C@@H]2[C@@]3(C)CC[C@H](O)C(C)(C)[C@@H]3CC[C@@]2(C)[C@]2(C)CC[C@@]3(CO)CCC(C)(C)C[C@@H]3C12 (stereo not given in full) | 79.6% (inactive)
O=C(CSc1ccc(-c2nc3ccccc3[nH]2)cn1)N1CCN(c2ccccc2F)CC1 | 64.6% (inactive)
COc1cc(-c2nn(C(C)(C)C)cc2-c2ccnc(NCCCNS(=O)(=O)c3ccc(C)cc3)n2)ccc1Cl | 108% (inactive)
COc1ccc2c(c1)c(-c1nn3cc(-c4ccncc4)nc3s1)cn2C | -25.5% (active)
FC(F)(F)c1cc(Br)cc(-c2cc(-c3ccc4c(c3)OCCO4)[nH]n2)c1 | 6.8% (active)
CC(C)(C)Nc1nc2c(OCCc3ccccc3)cccn2c1-c1cccc(F)c1 | -30.2% (active)
CCc1cccc(NC(=O)CNc2cc(S(=O)(=O)N(C)C)cc(C)c2C)c1 | 128% (inactive)
O=C(CN1CCN(c2cc(=O)n(-c3ccccc3)c3ccccc23)CC1)Nc1nc(-c2ccccc2)cs1 | 37.1% (inactive)
C#C[C@]1(O)CC[C@H]2[C@@H]3CC=C4c5sc(Nc6cccc(Cl)n6)nc5CC[C@]4(C)[C@H]3CC[C@@]21C | -15.6% (active)
CC(=O)Nc1ccc(C)c(Nc2cc(-c3ccc(-n4cccn4)cc3)[nH]n2)c1 | 12.8% (inactive)
N/C(=N\C(N)=N\c1nc2ccccc2s1)c1ccc(C(F)(F)F)cc1 | 53.6% (inactive)
O=C(Nc1nc2ccc([N+](=O)[O-])cc2s1)Nc1ccccc1Cl | 28.7% (inactive)
CCN(CC)CCOc1ccc(C(=C(C)c2ccc(OC)cc2)c2ccc(OCCN(CC)CC)cc2)cc1 | -42.9% (active)
O=S(=O)(Oc1ccc(-c2cn3ccoc3n2)cc1)C1CCCCC1 | 90.2% (inactive)
C[C@H]1[C@H](C)CC[C@]2(COC(=O)c3cccnc3)CC[C@]3(C)C(=CC[C@@H]4[C@@]5(C)CCCNC(C)(C)[C@@H]5CC[C@]43C)[C@H]12 | 23.9% (inactive)
Cc1ccc(/C=C/CC(=O)Nc2ccc(C(=O)Nc3ccc(F)cc3N)cc2)cn1 | 8.39% (active)
Cc1cc2nc3c4cc(C#N)ccc4n(CCN(C)C)c3nc2cc1C | -35.7% (active)
Cc1c(NC(=O)CSc2nc3sc4c(c3c(=O)n2-c2ccc(Cl)cc2)CCCC4)c(=O)n(-c2ccccc2)n1C | 80% (inactive)

SMILES | growth
COc1cc(C2CC(c3ccc(Nc4nc(NCCO)nc(Nc5ccc(Cl)cc5)n4)cc3)=Nc3c(N)nc(N)nc3N2)cc(OC)c1OC (stereo not given) | 25% (inactive)
O=C(CSc1nc2sc3c(c2c(=O)n1-c1ccc(Cl)cc1)CCCC3)N/N=C/c1ccc(F)cc1 | 97.9% (inactive)
O=C(NNc1nc2cc(F)c(F)cc2n2c(CN3CC4CNCC4C3)ccc12)c1ncccn1 (stereo not given) | -30.7% (active)
COc1cc2nc(Cl)nc(Nc3cccc(C4=Nc5c(N)nc(N)nc5NC(c5ccc6c(c5)OCO6)C4)c3)c2cc1OC (stereo not given) | 68.4% (inactive)
CN1CCN(Cc2ccc(NC(=O)c3cncc(C#Cc4[nH]nc5ncncc45)c3)cc2C(F)(F)F)CC1 | 21.5% (inactive)
CN1C(=S)N(C)C2C1NN=C1SC(c3ccccc3)=CC(=O)N12 (stereo not given) | 80.7% (inactive)
CCCC(=O)NC(c1cccnc1)c1ccc2c(C)ccnc2c1O (stereo not given) | 6.67% (active)
COC1=C(c2ccccc2)C(=O)C(OC)=C(c2ccccc2)C1=O | 5.79% (active)
COc1ccc(C(=O)c2cc(C(=O)/C=C/c3c(Cl)cccc3Cl)c3cc(C)ccn23)cc1 | 101% (inactive)
COc1cccc(N2CCN(c3ncnc4c3[nH]c3ccc(F)cc34)C[C@@H]2C)c1 | -38.8% (active)
CC(C)(C)c1ccc(-c2nnc(-c3nc4ccccc4nc3Cl)o2)cc1 | 13.6% (inactive)
CCN(CC)CCn1c2ccc(O)cc2c2sc3cc(OC)ccc3c(=O)c21 | 16.5% (inactive)
CC1(C)CC[C@]23CC[C@]4(C)[C@H](CC[C@@H]5[C@@]6(C)CC[C@H](N)C(C)(C)[C@@H]6CC[C@]54C)[C@H]2[C@H]1OC3 | -38.4% (active)
CCOC(=O)c1nn(-c2ccccc2)c(=O)c2c(N)c(C#N)c(-c3cccs3)cc12 | 113% (inactive)
Cc1ccc2c(n1)C(=O)C(Cl)=C(Nc1cc(C(F)(F)F)cc(C(F)(F)F)c1)C2=O | 40.7% (inactive)
C#C[C@]1(O)CC[C@H]2[C@@H]3CC=C4c5sc(NCc6ccccc6)nc5CC[C@]4(C)[C@H]3CC[C@@]21C | 24% (inactive)
CC(=O)c1sc(Nc2cccc(Nc3nc(C)c(C)s3)c2)nc1C | 34.2% (inactive)
O=C(CSc1nc2ccccc2c(=O)n1CCc1ccccc1)Nc1ccc(S(=O)(=O)Nc2ccc(Cl)nn2)cc1 | 132% (inactive)
C#C[C@]1(O)CC[C@H]2[C@@H]3CC=C4c5sc(C6CCOCC6)nc5CC[C@]4(C)[C@H]3CC[C@@]21C | 56.7% (inactive)
C/C(=C(/C)C1CC1CCN(C(=O)c1ccc([N+](=O)[O-])cc1)S(=O)(=O)c1ccc(C)cc1)C1CCCCC1 (stereo not given) | 96.5% (inactive)
